This experiment can be described thus: antiviral efficacy against SV40, host toxicity – BSC cells, set 3, confirmation (AID 485276).

This is an account of results in PubChem BioAssay AID485276 (Southern Research Specialized Biocontainment Screening …, 2010).

Potency and affinity values are given separately. Calls of active or inactive are those of the source. Where a call stands in place of a potency, no number is given. No rule for the calls is given here.

Regarding `Oc1ccc(Cc2ccc(O)cc2)cc1`, the outcome was inactive.
